G9a block: qHTS Assay for Inhibitors of Histone Lysine Methyltransferase G9a | 8.8% of 350,000 active | AID 504332, 2011 | Histone-lysine N-methyltransferase EHMT2 (Homo sapiens), Q96KQ7 | Potency, µM (series often up to 102 µM), without a hit: at the top dose activity, negative = inhibition, actives largely listed as inhibitors | G9a H3K9 monomethylation, AlphaScreen, 2 h; further: on the % scale 0 is the no-effect control and ±100 the full control effect; nearly all actives have a fitted effect of over 75% in size
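Quantitative HTS format: methyltransferase activity on a biotin-tagged H3K9 peptide is measured by AlphaScreen, using a rabbit anti-monomethyl-H3K9 antibody with streptavidin donor and anti-IgG acceptor beads. Final levels are 20 nM enzyme, 500 nM peptide, 20 uM SAM; 2 h RT.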
JMJD2A Tudor inh: qHTS Assay for Inhibitors of JMJD2A-Tudor Domain; 4.4% of 390,000 active; AlphaScreen JMJD2A-Tudor / H3K4me3 peptide binding; Lysine-specific demethylase 4A (Homo sapiens), O75164; Potency, µM (doses to about 114 µM), without a hit: top-dose activity change, negative = inhibition, usual class: inhibitors; further: on the % scale 0 is the no-effect control and ±100 the full control effect; nearly all actives have a fitted effect of over 50% in size
Sfp PPTase inh: qHTS Assay for Inhibitors of Bacillus subtilis Sfp phosphopantetheinyl transferase (PPTase). 4'-phosphopantetheinyl transferase ffp (Bacillus subtilis), Q9F4F7. Biochemical Sfp PPTase activity, qHTS. Potency, µM, inactives show largest response in the series, negative = inhibition, hits mostly inhibitors. 3.5% of 310,000 active. AID 1490, 2009;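 further: the enzyme is Sfp with the accession as filed and its product quenches rhodamine fluorescence; 0% = enzyme reaction without inhibitor and -100% = no enzyme wells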
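Step 1, compound plus 15 nM Sfp-PPTase, 15 min, room temperature. Step 2, add rhodamine-CoA (5 uM) and BHQ-2-YbbR (12.5 uM). Step 3, read 525/598 nm fluorescence at 0 and 30 min.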
PLK1 PBD block: qHTS for Inhibitors of PLK1-PDB (polo-like kinase 1 - polo-box domain): Primary Screen; Serine/threonine-protein kinase PLK1 (Homo sapiens), P53350; Plk1 PBD binding of FITC phosphopeptide, fluorescence polarization; Potency, µM, without a hit: max response, negative = inhibition, hits mostly inhibitors; 2.8% of 360,000 active; AID 720504, 2013; further: series mostly up to about 57 µM; on the % scale 0 is the no-effect control and ±100 the full control effect; nearly all actives have a fitted effect of over 65% in size
Target sequence (P53350 whole entry, looked up, the tested form may be a part): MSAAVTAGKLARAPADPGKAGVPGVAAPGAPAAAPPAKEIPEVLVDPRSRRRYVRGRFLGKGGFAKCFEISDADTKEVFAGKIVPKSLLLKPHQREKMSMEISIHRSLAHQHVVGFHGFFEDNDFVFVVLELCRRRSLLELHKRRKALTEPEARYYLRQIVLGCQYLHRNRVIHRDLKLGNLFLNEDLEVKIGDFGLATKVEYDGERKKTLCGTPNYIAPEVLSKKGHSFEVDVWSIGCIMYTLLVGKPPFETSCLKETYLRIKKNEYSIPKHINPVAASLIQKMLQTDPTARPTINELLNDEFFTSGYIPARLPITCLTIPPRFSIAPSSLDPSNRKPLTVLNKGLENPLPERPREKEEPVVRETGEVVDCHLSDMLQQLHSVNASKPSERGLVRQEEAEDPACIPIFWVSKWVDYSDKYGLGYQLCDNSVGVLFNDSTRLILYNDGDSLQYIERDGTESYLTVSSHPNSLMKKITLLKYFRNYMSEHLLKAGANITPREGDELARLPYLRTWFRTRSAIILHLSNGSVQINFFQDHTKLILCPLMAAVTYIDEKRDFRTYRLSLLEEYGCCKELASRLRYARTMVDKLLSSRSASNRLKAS
HP1b binding inh: HTS for Inhibitors of HP1-beta Chromodomain Interactions with Methylated Histone Tails; 0.56% of 390,000 active; AlphaScreen HP1-beta / biotin-H3K9me3 peptide binding; Potency, µM (highest dose often 114 µM), inactives show at the highest dose activity change, negative = inhibition, actives largely listed as inhibitors; further: nearly all actives have a fitted effect of over 70% in size
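Compound inhibition of the preformed complex between 50 nM HP1-beta and 50 nM biotinylated H3K9me3 peptide was read by AlphaScreen. Buffer was PBS pH 7.4 with 0.01% Tween-20. Incubations ran 30 min at room temperature, with 10 ug/mL donor/acceptor beads.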
BAZ2B block: qHTS Assay for Inhibitors of BAZ2B. Bromodomain adjacent to zinc finger domain protein 2B (Homo sapiens), Q9UIF8. AlphaScreen BAZ2B-H3K14Ac peptide displacement. Potency, µM (series often up to 114 µM), without a hit: at the top dose activity change, negative = inhibition, hits mostly inhibitors. 4.4% of 360,000 active. AID 504333, 2011; further: on the % scale 0 is the no-effect control and ±100 the full control effect; nearly all actives have a fitted effect of over 60% in size
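Multi-concentration screen (max 110 uM) measuring displacement of acetylated histone H3 peptide from BAZ2B by AlphaScreen, using 50 nM protein, 50 nM peptide and 10 ug/mL streptavidin donor plus Ni-chelate acceptor beads.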
Active calls of the source: *; ? = inconclusive; nt = no result given; [ ] = remark or other dose. Most compounds without a hit are left out; they make up all but 12% or so of the library. The call rests on the fitted dose curve; in most records, active means well fitted curve in the direction sought with a large enough effect; inconclusive means small, poorly fitted or top-dose-only effect, or another doubt; inactive means no such curve, though single readings can be large; an effect the other way counts as inactive or inconclusive. Potency means the concentration at half of the fitted maximal effect.

SMILES	G9a block	JMJD2A Tudor inh	Sfp PPTase inh	PLK1 PBD block	HP1b binding inh	BAZ2B block
CC(C)NC(=O)C1CCN(c2ccc(S(=O)(=O)N3CCOCC3)cc2Cl)CC1	19%	-2%	23%	-14%	21%	-21%
Cc1cccc(C)c1OCC(=O)NNC(=S)NC(=O)C1CC1	20µM*	-13%	25%	-6%	50%	-2%
NC(=O)c1ccc(NC(=O)COC(=O)/C=C/c2ccc3c(c2)OCO3)cc1	-4%	-17%[11.4 µM]	-9%	27µM*	1%	-14%
O=C(NCCc1ccc2c(c1)OCCO2)c1ccccc1F	2%[59 µM]	-1%	5%	-14%	20%	-3%
Cc1cc(C)n(-c2ccc(NC(=O)C3CCCCN3C(=O)c3occc3C)cc2)n1 (stereo not given)	39%	2%	4%	-2%	23%	-5%
COC(=O)C1(C)NC(c2ccccc2C)C2C(=O)N(c3ccc(F)cc3)C(=O)C21 (stereo not given)	-7%[59 µM]	?	8%	30µM*	12%	-20%
COc1cccc(C(C(=O)NC2CCCC2)N(C(=O)c2ccco2)c2ccc(NC(C)=O)cc2)c1OC (stereo not given)	-6%	-1%	11%	4%	24%	-20%
CCSc1nc2c(c(=O)[nH]c(=O)n2C)n1C/C=C(/C)Cl	?	-2%	-18%	-9%	15%	-5%
CCCCOC(=O)/C(C#N)=C/c1ccc(-c2ccc(Br)cc2)o1	-27%[59 µM]	-8%	nt	nt	25%	2%
CCOC(=O)Oc1ccc2c(c1)C(C)=CC(C)(C)N2C(=O)OCC	50%[59 µM]	72%	-9%	-6%	76%	52%
COc1ccc(-c2n[nH]c(=S)n2Cc2ccccc2)cc1OC	nt	10µM*	-11%	-13%	?	-34%
O=[N+]([O-])c1ccc(N2CCN(CC3CCCCC3)CC2)cc1	-10%[0.501 µM]	18µM*	-25%	-3%	?	56µM*
CCOC(=O)c1ccc(NC(=S)NC(=O)c2cncc(Br)c2)cc1	?	-1%	-27%	-10%	24%	-3%
Cc1ccc(NC(=O)CN2C(=O)COc3ccc(S(=O)(=O)NC4CCCC4)cc32)cc1Cl	-5%[59 µM]	-27%	nt	nt	-15%	-13%
N#Cc1ccc(NC(=O)c2cc(-c3cccc(Cl)c3)on2)cc1	-32%[59 µM]	-17%	nt	nt	-7%	-27%
CON(C)C(=O)c1nnc2c(n1)[nH]c1ccccc12	nt	nt	8%	nt	nt	nt
O=C(c1ccccc1Cl)N1CCC(N2CCC(C(=O)N3CCCC3)CC2)CC1	6%	-23%	-13%	?	15%	-6%[57.1 µM]
CCNc1nc(NCC)n2c(SCC(=O)Nc3ccc(NC(C)=O)cc3)nnc2n1	50µM*	-25%	nt	-5%	0%	50µM*
O=C(CSc1nc(O)c(-c2ccccc2)c(=O)[nH]1)N1CCOCC1	-2%	-4%	-11%	-2%	41%	?
CCCC(=O)Nc1c(C(=O)OCC)[nH]c2ccccc12	-14%[59 µM]	-13%	0%	-14%	12%	5%
CC(C)c1onc(-c2c(Cl)cccc2Cl)c1COc1ccc(/C=C/c2cccc(C(=O)O)c2)c(Cl)c1	nt	nt	-28%	nt	nt	nt
Cc1nc2cnc(N3CCOCC3)nc2n(CCc2ccccc2)c1=O	5%[0.501 µM]	nt	20%	nt	nt	nt
COCCNCCCOc1ccc(C(C)(C)c2ccccc2)cc1	10µM*	0.79µM*	16µM*	-6%	?	35µM*
O=C1N/C(=C/c2ccsc2)C(=O)N1c1ccccc1	nt	2%	-5%	4%	25%	-1%
CCN(CC)CCCN1C(=O)C(=O)/C(=C(/O)c2ccc(OC)c(Cl)c2)C1c1ccco1 (stereo not given)	45µM*	nt	?	nt	nt	3%
SMILES	G9a block	JMJD2A Tudor inh	Sfp PPTase inh	PLK1 PBD block	HP1b binding inh	BAZ2B block
CC1Oc2ccccc2C=C1/C=N/Nc1ccc(C(=O)O)cc1 (stereo not given)	?	-10%[11.4 µM]	3%	24µM*	-14%	-30%
N#Cc1ccccc1N1CCN(C(=O)c2ccc(NC(=O)c3ccc(Br)o3)cc2)CC1	14%[2.33 µM]	56µM*	nt	-17%	-27%	50µM*
O=C(O)Cc1sc(Nc2cccc3ccccc23)nc1-c1ccc(F)cc1	45µM*	-12%	1%	-22%	4%	-23%
CCNc1nc(NCC)nc(C(=O)Nc2ccccc2)n1	8%[0.501 µM]	79µM*	6%	-8%	58%	10µM*
CCCCn1c(-c2ccco2)n[nH]c1=S	5µM*	3.2µM*	-69%	?	?	-4%
O=C(COC(=O)c1ccccn1)Nc1nc(-c2ccccc2)cs1	-72%	79µM*	6%	-19%	-14%	50µM*
CCCC1O[C@@H]2C[C@H]3[C@@H]4CCC5=CC(=O)C=C[C@]5(C)[C@H]4[C@@H](O)C[C@]3(C)[C@]2(C(=O)CO)O1 (stereo not given in full)	-15%[59 µM]	-22%	-18%	-11%	26%	-2%
CSc1ncc(C(=O)Nc2ccc(C(C)=O)cc2)c(C)n1	12%	-16%	7%	1%	24%	?
Cc1ccsc1CN1CCC(C(=O)NCc2ccccc2Cl)CC1	10µM*	7.9µM*	?	-3%	?	-8%
O=C(Nc1ccc(N2CCCC2)c(Cl)c1)c1ccc(Br)o1	14µM*	?	79µM*	-12%	3%	?
Cc1cc(NC(=S)Nc2ccc(C)c(Cl)c2)n[nH]1	1.3µM*	?	?	-17%	-14%	?
O=C(NCCc1ccccc1)c1nc(-c2ccc(Cl)cc2)n2c1CCCCC2	14µM*	22µM*	nt	nt	-19%	25µM*
CCC/C=C(\CCC)C(NS(=O)(=O)c1ccc(Cl)cc1)c1ccccc1 (stereo not given)	nt	nt	19%	nt	nt	nt
COc1ccccc1Cc1nc2ccccc2nc1SCC(=O)Nc1c(C)cccc1C	58%[59 µM]	-14%	nt	nt	22%[57 µM]	16%
Cc1ccc(S(=O)(=O)c2nc(-c3ccc(F)cc3)oc2N2CCN(c3ccccc3)CC2)cc1	?	?	nt	nt	19%	?

Screening results from PubChem.
